Measured values from the supplement of paper PMC9177965.
Values joined by “and” are separate entries in the source; they are usually repeats but may differ in a detail not shown here. Equal values may be shown once.

How the values were obtained:
[1] = tested on: HT29 RNF43 G659fs (RNF43 659mut, CRISPR-edited); assay: cell viability activity relative to DMSO (negative = inhibition); higher = more viable cells (less growth inhibition); conditions: 5 µM; 96 h
Experimental: (§1)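 Broad Repurposing Library primary screen at a single dose of 5 uM. HT29 sg-Ctrl and HT29 RNF43 G659fs CRISPR-edited isogenic cells were seeded at 2500 cells/well in 384-well plates in duplicate and treated for 96 h. Viability was read by CellTiter-Glo and reported as % activity relative to DMSO, with MG132 as the positive control (negative = growth inhibition).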

[2] = tested on: HT29 sg-Ctrl (RNF43 wildtype); assay: as above; conditions: 5 µM; 96 h
Experimental: as §1

| Compound | cell viability activity [1] | cell viability activity [2] |
| --- | --- | --- |
| Clc1ccc(Cn2c(CN3CCCC3)nc3ccccc32)cc1 | -32.7% | 11.6% |
| CC(C)OC(=O)OCOP(=O)(CO[C@H](C)Cn1cnc2c(N)ncnc21)OCOC(=O)OC(C)C | -26.8% | -48.3% |
| COc1cc(Nc2ncc(F)c(Nc3ccc4c(n3)NC(=O)C(C)(C)O4)n2)cc(OC)c1OC | -46.5% | -37.3% |
| Nc1ccccc1NC(=O)c1ccc(CNc2nccc(-c3cccnc3)n2)cc1 | -87.7% | -77% |
| N=C(NCCCCCCNC(=N)NC(=N)Nc1ccc(Cl)cc1)NC(=N)Nc1ccc(Cl)cc1 | – | -24.9% |
| Nc1ncn([C@@H]2O[C@H](CO)[C@@H](O)[C@H]2O)c(=O)n1 | -24.4% | -7.11% |
| Cc1cc(Nc2nc(N[C@@H](C)c3ccc(F)cc3)c(C#N)cc2F)n[nH]1 | -66.7% | -56.7% |
| Nc1cc(C(F)(F)F)c(-c2cc(N3CCOCC3)nc(N3CCOCC3)n2)cn1 | -75.9% | -60.1% |
| COC(=O)C[C@](O)(CCCC(C)(C)O)C(=O)O[C@@H]1C(OC)=C[C@]23CCCN2CCc2cc4c(cc2[C@H]13)OCO4 | -92.7% | -86.7% |
| Cn1c(=O)c(F)c(Nc2ccc(I)cc2F)c2c(=O)n(C[C@@H](O)CO)cnc21 | -86.8% | -90.5% |
| CCCCCCOc1nsnc1C1=CCCN(C)C1 | -59.1% | -58.7% |
| CN1CC[C@H](c2c(O)cc(O)c3c(=O)cc(-c4ccccc4Cl)oc23)[C@H](O)C1 | -83.4% | -87.7% |
| CC(C)Nc1cc(-c2c[nH]c(C(=O)N[C@H](CO)c3cccc(Cl)c3)c2)c(Cl)cn1 | -71.1% | -78.7% |
| CCN1CCN(Cc2ccc(Nc3ncc(F)c(-c4cc(F)c5nc(C)n(C(C)C)c5c4)n3)nc2)CC1 | -49.8% | -44.9% |
| CCCCCCCCNC(C)C(O)c1ccc(SC(C)C)cc1 (stereo unspecified) | -87.2% | -12.2% |
| CCC1=C[C@@H]2CN(C1)Cc1c([nH]c3ccccc13)[C@@](C(=O)OC)(c1cc3c(cc1OC)N(C)[C@H]1[C@@](O)(C(=O)OC)[C@H](OC(C)=O)[C@]4(CC)C=CCN5CC[C@]31[C@@H]54)C2 | -62.4% | -40% |
| COc1cccc2cc(-c3nc([C@H]4CC[C@H](C(=O)O)CC4)n4ncnc(N)c34)[nH]c12 | -50.5% | -27.5% |
| FC(F)c1nc2ccccc2n1-c1nc(N2CCOCC2)nc(N2CCOCC2)n1 | -33% | -29.7% |
| CNC(=O)c1ccccc1Nc1cc(Nc2ccc(N3CCOCC3)cc2OC)ncc1C(F)(F)F | -64.6% | -60% |
| OCCNCCCOc1cccc(Cl)c1Cl | -45.4% | -43.2% |

| Compound | cell viability activity [1] | cell viability activity [2] |
| --- | --- | --- |
| COc1cc([C@@H]2c3cc4c(cc3[C@@H](O[C@@H]3O[C@@H]5CO[C@@H](C)O[C@H]5[C@H](O)[C@H]3O)[C@H]3COC(=O)[C@H]23)OCO4)cc(OC)c1OP(=O)(O)O | -25.3% | -24.7% |
| Cc1c(C(=O)Nc2ccc(N3CCC(N4CCOCC4)CC3)c(C#N)c2)cnn1-c1ccc(Cl)cc1 | -36.4% | -33.4% |
| C[C@]12CC[C@@H]3c4ccc(O)cc4C[C@@H](CCCCCCCCC[S+]([O-])CCCC(F)(F)C(F)(F)F)[C@H]3[C@@H]1CC[C@@H]2O (stereo partly specified) | – | -38.5% |
| Fc1ccc(-n2cc(CCCCN3CCC4(CC3)OCc3ccccc34)c3ccccc32)cc1 | – | -62.5% |
| OC[C@H]1O[C@@H](Oc2cc(O)cc(/C=C/c3ccc(O)cc3)c2)[C@H](O)[C@@H](O)[C@@H]1O | -34.4% | -36% |
| COc1cc(N2CCC(N)CC2)ccc1Nc1ncc(Cl)c(-c2c[nH]c3ccccc23)n1 | – | -95.7% |
| Clc1ccc(CSC(Cn2ccnc2)c2ccc(Cl)cc2Cl)cc1 (stereo unspecified) | – | -29% |
| CCn1cc(-c2ccnc3[nH]c(-c4cccc(CN(C)C)c4)cc23)c(-c2ccc(NC(=O)N(C)C)cc2)n1 | -84.6% | -63.8% |
| C[C@H]1O[C@@H](O[C@H]2[C@@H](O)C[C@H](O[C@H]3[C@@H](O)C[C@H](O[C@H]4CC[C@@]5(C)[C@H](CC[C@@H]6[C@@H]5CC[C@]5(C)[C@@H](C7=CC(=O)OC7)CC[C@]65O)C4)O[C@@H]3C)O[C@@H]2C)C[C@H](O)[C@@H]1O | -92.2% | -93.4% |
| CC(=O)O[C@H]1C(=O)[C@@]2(C)[C@H]([C@H](OC(=O)c3ccccc3)[C@]3(O)C[C@H](OC(=O)[C@H](O)[C@@H](NC(=O)c4ccccc4)c4ccccc4)C(C)=C1C3(C)C)[C@]1(OC(C)=O)CO[C@@H]1C[C@@H]2O | -58.4% and -50% | -54.2% and -52.9% |
| COC(=O)c1ccccc1-c1c2ccc(=N)cc-2oc2cc(N)ccc12 | -44.3% | -37.4% |
| COc1ccc(F)c(F)c1C(=O)c1cnc(NC2CCN(S(C)(=O)=O)CC2)nc1N | -69% | -65.9% |
| COc1cc(F)c(F)c(Nc2ccc(I)cc2F)c1NS(=O)(=O)C1(C[C@H](O)CO)CC1 | – | -78.3% |
| CCCCc1ccc2[nH]c(NC(=O)OC)nc2c1 | -66.1% | -76.7% |
| Cn1cnc2c(F)c(Nc3ccc(Br)cc3F)c(C(=O)NOCCO)cc21 | -75.9% | -82.9% |
| Oc1ccc(CC2NCCc3cc(O)c(O)cc32)cc1 (stereo unspecified) | -63.7% | -66.3% |
| Cc1cc(N2CCOCC2)cc2[nH]c(-c3c(NC[C@@H](O)c4cccc(Cl)c4)cc[nH]c3=O)nc12 | -55% | -50.5% |
| Cc1ccc(S(=O)(=O)C=CC#N)cc1 | -98.8% | -97.7% |
| CCCCNc1ncc2c(-c3ccc(CN4CCN(C)CC4)cc3)cn([C@H]3CC[C@H](O)CC3)c2n1 | – | -91.1% |
